Test results taken from PubChem BioAssay (NCATS).
Several values for one entry are separate records, joined by “and”; a condition that tells them apart may be missing. Identical values can stand only once. Inconclusive results are not listed. A call without a number means that no potency is given here. Values without a mark were called inactive. Activity calls are given as the source filed them. Unless noted, the call rests on the fitted dose curve; in most records, active means well fitted curve in the direction sought with a large enough effect; inconclusive means small, poorly fitted or top-dose-only effect, or another doubt; inactive means no such curve, though single readings can be large; an effect the other way counts as inactive or inconclusive. Peptide text beside a SMILES is read from it.

Test: qHTS assay for small molecule antagonists of the retinoid-related orphan receptor gamma (ROR-gamma) signaling pathway - cell viability counter screen (AID 720652; active means well fitted curve in the direction sought with a large enough effect in the repeat runs; an effect the other way counts as inactive or inconclusive;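 further: CHO reporter cells with doxycycline-induced ROR-gamma expression; compound exposure lasted 16 hr before ATP read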)
Conditions: RORgamma reporter cell line viability counter screen; series mostly up to 92.2 µM
Procedure, shortened: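 ATP-based viability readout in the ROR-gamma reporter CHO cells after 16 hr compound exposure under doxycycline induction.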

Structure (SMILES) | outcome
Nc1ccn([C@H]2CS[C@@H](CO)O2)c(=O)n1 | inactive
CCOC(C)=O | inactive
Cc1ccccc1 | inactive

Test: qHTS assay for small molecule agonists of the antioxidant response element (ARE) signaling pathway measured by Nrf2-dependant transcriptional activity - cell viability counter screen (AID 720653; active means well fitted curve in the direction sought with a large enough effect in the repeat runs; an effect the other way counts as inactive or inconclusive)
Conditions: ARE-bla HepG2 viability, CellTiter-Glo ATP luminescence, 16 h; stronger effect = lower value
Procedure, shortened: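 Cytotoxicity counter screen: intracellular ATP quantified by CellTiter-Glo luminescence in the same ARE-bla HepG2 plates, after 16 h compound exposure and a 2 h beta-lactamase substrate step.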

Structure (SMILES) | max response
Nc1ccn([C@H]2CS[C@@H](CO)O2)c(=O)n1 | 4.54%
CCOC(C)=O | 1.62%
O=C(O)CN(CCN(CC(=O)O)CC(=O)O)CC(=O)O | 14.1% and -8.31%
CC(C)(C)NC(=O)[C@@H]1C[C@@H]2CCCC[C@@H]2CN1C[C@@H](O)[C@H](Cc1ccccc1)NC(=O)[C@H](CC(N)=O)NC(=O)c1ccc2ccccc2n1 | -9.17%
Cc1ccccc1 | 6.91% and 8.68%
CC1=C(/C=C/C(C)=C/C=C/C(C)=C/CO)C(C)(C)CCC1 | -15.5% and 5.78%

Test: qHTS Assay for Identifying Gametocytocidal Compounds (AID 743244); further: potency means the concentration at half of the fitted maximal effect;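 on max response: actives lower the fluorescent signal which means gametocytes are killed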
Conditions: P. falciparum 3D7 stage III-V gametocytes, alamarBlue, 72 h; max response: stronger effect = lower value
Procedure, shortened: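 3D7 gametocytes, stages III–V, 20,000/well; cpd 72 h, 37 °C/5% CO2; + alamarBlue 24 h; fluor. Ex 525/Em 598.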

Structure (SMILES) | max response | Potency
COC(F)(F)C(Cl)Cl | 1.97% | –
Nc1ccn([C@H]2CS[C@@H](CO)O2)c(=O)n1 | 6.99% and 7.67% | –
CCOC(C)=O | 12.9% | –
Cc1cc(C(=O)NNCc2ccccc2)no1 | -1.55% | –
C/C1=C2N=C(/C=C3N=C(/C(C)=C4\[N-][C@@](C)([C@@H]5N=C1[C@](C)(CCC(=O)NCC(C)OP(=O)(O)O[C@H]1[C@@H](O)[C@@H](n6cnc7cc(C)c(C)cc76)O[C@@H]1CO)[C@H]5CC(N)=O)[C@@](C)(CC(N)=O)[C@@H]4CCC(N)=O)[C@@](C)(CC(N)=O)[C@@H]\3CCC(N)=O)C(C)(C)[C@@H]/2CCC(N)=O.CC(=O)O.[Co] (some centres undefined) | – | 20 µM (active)
CO[C@H]1C[C@H](O[C@H]2[C@H](C)[C@@H](O[C@@H]3O[C@H](C)C[C@H](N(C)C)[C@H]3OC(C)=O)[C@@H](C)C[C@]3(CO3)C(=O)[C@H](C)[C@@H](OC(C)=O)[C@@H](C)[C@@H](C)OC(=O)[C@@H]2C)O[C@@H](C)[C@@H]1OC(C)=O | 7.91% | –
COc1cc([C@@H]2c3cc4c(cc3[C@@H](O[C@@H]3O[C@@H]5CO[C@@H](C)O[C@H]5[C@H](O)[C@H]3O)[C@H]3COC(=O)[C@H]23)OCO4)cc(OC)c1O | -3.58% | –
CC(C)(C)NC(=O)[C@@H]1C[C@@H]2CCCC[C@@H]2CN1C[C@@H](O)[C@H](Cc1ccccc1)NC(=O)[C@H](CC(N)=O)NC(=O)c1ccc2ccccc2n1 | – | 10 µM (active)
Cc1ccccc1 | 2.65% | –
CC1=C(/C=C/C(C)=C/C=C/C(C)=C/CO)C(C)(C)CCC1 | 11.8% | –
CN1C(=O)CN2CCc3ccccc3C2c2cc(Cl)ccc21 (centres undefined) | 0.102% | –
COc1ccc(CCNC[C@H](O)c2ccc(O)cc2)cc1OC | 3.09% | –

Test: qHTS assay for cell viability of HEK293 cells (AID 743288); further: nearly all actives have a fitted effect of over 50% in size
Conditions: ATP luminescence (CellTiter-Glo), 18 h, stronger effect = lower value
Procedure, shortened: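 ATP luminescence (CellTiter-Glo) reports metabolically competent cell number after parental HEK293 cells, 2,000/well, were treated with DMSO-dissolved compounds for 18 h at 37 C; reagent incubation 30 min, room temperature.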

Structure (SMILES) | max response
Nc1ccn([C@H]2CS[C@@H](CO)O2)c(=O)n1 | -4.28%
CCOC(C)=O | 2.28%
O=C(O)CN(CCN(CC(=O)O)CC(=O)O)CC(=O)O | -9.23% and -6.76%
CC(C)(C)NC(=O)[C@@H]1C[C@@H]2CCCC[C@@H]2CN1C[C@@H](O)[C@H](Cc1ccccc1)NC(=O)[C@H](CC(N)=O)NC(=O)c1ccc2ccccc2n1 | -26%
Cc1ccccc1 | 1.99% and 6.48%
CC1=C(/C=C/C(C)=C/C=C/C(C)=C/CO)C(C)(C)CCC1 | -9.33% and -12.3%

Test: qHTS assay for cell viability of the p53RE-bla HCT-116 cell line (AID 743292); further: nearly all actives have a fitted effect of over 55% in size
Conditions: p53RE-bla HCT-116 viability, ATP luminescence, 16 h; series mostly up to 95 µM
Procedure, shortened: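 ATP-based luminescence, 16 h compound exposure at 37 C, p53RE-bla HCT-116 cells at 4,000/well.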

Structure (SMILES) | outcome
Nc1ccn([C@H]2CS[C@@H](CO)O2)c(=O)n1 | inactive
CCOC(C)=O | inactive
O=C(O)CN(CCN(CC(=O)O)CC(=O)O)CC(=O)O | inactive
Cc1ccccc1 | inactive
CC1=C(/C=C/C(C)=C/C=C/C(C)=C/CO)C(C)(C)CCC1 | inactive

Test: qHTS assay to identify small molecule inhibitors of chordoma cells - UCH-1 (AID 1259355); further: nearly all actives have a fitted effect of over 55% in size; further: potency means the concentration at half of the fitted maximal effect
Conditions: UCH-1 chordoma viability, CellTiter-Glo, 48 h, combination, with auranofin plus four topoisomerase inhibitors; series mostly up to 46.1 µM
Procedure, shortened: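 800 cells/well, overnight attach; compounds pinned at 15 concs, then auranofin/camptothecin/doxorubicin/rubitecan/topotecan combo added; 48hr 37 C, 5% CO2; CellTiter-Glo, 30min RT, luminescence.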

Structure (SMILES) | Potency
CCCCC(=O)OCC(=O)[C@]1(O)Cc2c(O)c3c(c(O)c2[C@@H](O[C@H]2C[C@H](NC(=O)C(F)(F)F)[C@H](O)[C@H](C)O2)C1)C(=O)c1c(OC)cccc1C3=O | 6.31 µM (active)
CCCCCC(CC)COC(=O)CC(C(=O)OCC(CC)CCCC)S(=O)(=O)O (centres undefined) | inactive
CCCCCCC(O)C/C=C/CCCCCCCC(=O)O (centres undefined) | inactive
COC(F)(F)C(Cl)Cl | inactive
COC(=O)[C@H]1[C@H]2CC3c4[nH]c5ccccc5c4CCN3C[C@@H]2CC[C@@H]1O (some centres undefined) | inactive
Cc1c(C)c2c(c(C)c1O)CC[C@@](C)(CCC[C@@H](C)CCC[C@@H](C)CCCC(C)C)O2 | inactive
C[C@]12C=CC(=O)N[C@@H]1CC[C@@H]1[C@@H]2CC[C@]2(C)[C@@H](C(=O)Nc3cc(C(F)(F)F)ccc3C(F)(F)F)CC[C@@H]12 | inactive
CCCCCCOc1ccc(C(=N)N(CCCC)CCCC)c2ccccc12 | inactive
Cc1cc(CC(C)CC(C)(C)C)n(O)c(=O)c1 (centres undefined) (tested in a mixture with another compound) | inactive
C=C[C@]1(C)C[C@@H](OC(=O)CSC(C)(C)CNC(=O)[C@H](N)C(C)C)[C@]2(C)[C@H](C)CC[C@]3(CCC(=O)[C@H]32)[C@@H](C)[C@@H]1O | inactive
Nc1ccn([C@H]2CS[C@@H](CO)O2)c(=O)n1 | inactive
CCOC(C)=O | inactive
COc1cc(-c2ccc(-[n+]3nc(-c4ccccc4)nn3-c3ccc([N+](=O)[O-])cc3)c(OC)c2)ccc1-[n+]1nc(-c2ccccc2)nn1-c1ccc([N+](=O)[O-])cc1 | 31.6 µM (active)
Cc1cc(C(=O)NNCc2ccccc2)no1 | inactive
C/C1=C2N=C(/C=C3N=C(/C(C)=C4\[N-][C@@](C)([C@@H]5N=C1[C@](C)(CCC(=O)NCC(C)OP(=O)(O)O[C@H]1[C@@H](O)[C@@H](n6cnc7cc(C)c(C)cc76)O[C@@H]1CO)[C@H]5CC(N)=O)[C@@](C)(CC(N)=O)[C@@H]4CCC(N)=O)[C@@](C)(CC(N)=O)[C@@H]\3CCC(N)=O)C(C)(C)[C@@H]/2CCC(N)=O.CC(=O)O.[Co] (some centres undefined) | inactive
CC(=O)N[C@@H](CC(=O)O)C(=O)N[C@@H](CCC(=O)O)C(=O)O (Ac-Asp-Glu-OH) | inactive
Clc1cc(Cl)c(OCC#CI)cc1Cl | inactive
CN=C(NC#N)Nc1ccc(C2=NNC(=O)C[C@@H]2C)cc1 | inactive
CO[C@H]1C[C@H](O[C@H]2[C@H](C)[C@@H](O[C@@H]3O[C@H](C)C[C@H](N(C)C)[C@H]3OC(C)=O)[C@@H](C)C[C@]3(CO3)C(=O)[C@H](C)[C@@H](OC(C)=O)[C@@H](C)[C@@H](C)OC(=O)[C@@H]2C)O[C@@H](C)[C@@H]1OC(C)=O | inactive

Structure (SMILES) | Potency
CC[C@@H](C(=O)O)[C@@H]1O[C@@H]([C@@H](C)[C@H](O)[C@H](C)C(=O)[C@H](CC)[C@H]2O[C@]3(C=C[C@@H](O)[C@]4(CC[C@@](C)([C@H]5CC[C@](O)(CC)[C@H](C)O5)O4)O3)[C@H](C)C[C@@H]2C)[C@@H](C)C[C@@H]1C | 3.55 µM (active)
CC(Cc1ccc(O)c(O)c1)C(C)Cc1ccc(O)c(O)c1 (centres undefined) | inactive
O=C(O)CN(CCN(CC(=O)O)CC(=O)O)CC(=O)O | inactive
CCN(CC)CCOc1ccc(-c2nc3cc(Cl)ccc3s2)cc1 | inactive
NC1C2CN(c3nc4c(cc3F)c(=O)c(C(=O)O)cn4-c3ccc(F)cc3F)CC12 (centres undefined) | inactive
Cc1cc(/C=C/c2ccc3cc(N(C)C)ccc3[n+]2C)c(C)n1-c1ccccc1 | 5.01 µM (active)
CCC(=O)O[C@]1(C(=O)CCl)[C@@H](C)C[C@H]2[C@@H]3C[C@H](F)C4=CC(=O)C=C[C@]4(C)[C@@]3(F)[C@@H](O)C[C@@]21C | inactive
NC(=O)c1ncn(C2OC(CO)C(O)C2O)n1 (centres undefined) | inactive
COc1cc([C@@H]2c3cc4c(cc3[C@@H](O[C@@H]3O[C@@H]5CO[C@@H](C)O[C@H]5[C@H](O)[C@H]3O)[C@H]3COC(=O)[C@H]23)OCO4)cc(OC)c1O | inactive
C[C@]12O[C@H](C[C@]1(O)CO)n1c3ccccc3c3c4c(c5c6ccccc6n2c5c31)CNC4=O | 11.2 µM (active)
CC(C)(C)NC(=O)[C@@H]1C[C@@H]2CCCC[C@@H]2CN1C[C@@H](O)[C@H](Cc1ccccc1)NC(=O)[C@H](CC(N)=O)NC(=O)c1ccc2ccccc2n1 | inactive
CCCC(=O)Nc1ncnc2c1ncn2C1OC2COP(=O)(O)OC2C1OC(=O)CCC (centres undefined) | inactive
Cc1ccccc1 | inactive
CC1=C(/C=C/C(C)=C/C=C/C(C)=C/CO)C(C)(C)CCC1 | inactive
CCOC(=O)C1=CC2(CC)CCCN3CCc4c(n1c1ccccc41)C32 (centres undefined) | inactive
Oc1cc(O)c2c(c1)OC(c1ccc(O)c(O)c1)C(O)C2 (centres undefined) | inactive
CN1C(=O)CN2CCc3ccccc3C2c2cc(Cl)ccc21 (centres undefined) | inactive
COc1ccc(CCNC[C@H](O)c2ccc(O)cc2)cc1OC | inactive
